We go through 29 compounds from PubChem BioAssay AID686959 (The Scripps Research Institute Molecular Screening Center, 2013).

A short description of this assay: binders of r(CAG) RNA repeats, dose response, biochemical, fluorescence (AID 686959). As to conditions: r(CAG) RNA repeat binding.

Active and inactive are the calls of the source. Cut-off not given; nearly all actives show IC50 up to about 8.1 µM.

What is called IC50 is the concentration at which inhibition is half-maximal. As to `CCOC(=O)C1=C(C)NC(SCc2cc(=O)[nH][nH]2)=C(C#N)C1c1cccs1` (centres undefined), the IC50 is 7400 nM (active). For `COc1ccc(Cn2c(O)c(/C=N/NC(=O)c3cccnc3)c3ccccc3c2=O)cc1` the value was 3070 nM (active). Take `CC(C)c1ccc(C2c3[nH]c4ccccc4c3C[C@H]3C(=O)N(c4ccccc4C(=O)N4CCC[C@H]4C(=O)O)C(=O)N23)cc1` (some centres undefined): the IC50 was 3350 nM (active). Turning to `Oc1ccc(/C=N/Nc2ccnc3cc(Cl)ccc23)c(O)c1O`, the IC50 was 2500 nM (active). For `CCCOc1cccc(C2C(C(=O)c3ccc(C)o3)=C(O)C(=O)N2c2nc(C)c(C(C)=O)s2)c1` (centres undefined) the value was 4060 nM (active); for `CC(=O)C1=C(O)C(=O)N(c2cc(C(C)(C)C)on2)C1c1ccc(Br)cc1` (centres undefined), 2490 nM (active); for `O=c1[nH]n2c(=O)c3c([nH]c2c1N=Nc1cccc(Cl)c1)CCC3`, 2330 nM (active). For `Cc1ccc2c(c1)c(N=Nc1cccc(C(=O)O)c1)c(O)n2C` the value was 5070 nM (active); for `CCCOc1ccc(N2C(=O)CC(S/C(N)=N/N=C(\C)c3cccs3)C2=O)cc1` (centres undefined), 7760 nM (active). As for `N#C/C(C(=O)Nc1ccc(Cl)cc1)=C(/S)Nc1ccccc1`, the IC50 was 6140 nM (active). As to `N#CC1=C(S)N(c2ccccc2)C(c2ccc(-c3cc(Cl)ccc3Cl)o2)NC1=O` (centres undefined), the IC50 is 1470 nM (active). `C/C(=N\N=C(/N)SC1CC(=O)N(c2cccc(Cl)c2)C1=O)c1cccs1` (centres undefined): the IC50 was 5190 nM (active). Turning to `Cc1noc(NS(=O)(=O)c2ccc(NC(=O)COc3ccc(Cl)cc3Cl)cc2)c1C`, the concentration for half-maximal inhibition (IC50) is 2830 nM (active). Under `CC(C)c1ccc(C2c3[nH]c4ccccc4c3C[C@H]3C(=O)N(c4ccccc4C(=O)N4CCC[C@@H]4C(=O)O)C(=O)N23)cc1` (some centres undefined) stands 2840 nM (active); under `N/C(=N\N=C\c1cccs1)SC1CC(=O)N(c2ccc(Br)cc2)C1=O` (centres undefined), 8270 nM (active); under `O=C(O)c1ccc(N2C(=O)CC(SC(=NCc3ccc4c(c3)OCO4)Nc3ccc(F)cc3)C2=O)cc1` (centres undefined), 2890 nM (active).

Consider `COc1cc(/C=C2\C(=O)N(c3ccc(NC(C)=O)cc3)N=C2c2ccccc2)ccc1O`, for which the IC50 is 2900 nM (active). On to `Cc1cc(N2C(=O)C(O)=C(C(=O)c3cc4ccccc4o3)C2c2cccc(Cl)c2)no1` (centres undefined), for which the IC50 is 1190 nM (active).

Turning to `O=C(O)CCCCCn1c(O)c(C=C2N=c3ccccc3=N2)sc1=S`, the IC50 was 3870 nM (active). For `COC(=O)c1sc(N2C(=O)C(O)=C(C(=O)c3ccc(C)o3)C2c2ccc([N+](=O)[O-])cc2)nc1C` (centres undefined) the value was 636 nM (active); for `COc1ccc2nc(N3C(=O)C(O)=C(C(=O)c4ccco4)C3c3ccc(OC)c(OC)c3)sc2c1` (centres undefined), 2040 nM (active).

Consider `Cc1ccc2nc(N3C(=O)C(O)=C(C(=O)c4ccco4)C3c3ccc(C)o3)sc2c1` (centres undefined), for which the IC50 was 624 nM (active). For `N#CC(C#N)=C(Nc1ccc(F)cc1)SCc1cccc(Br)c1`, the IC50 was 7570 nM (active).

For the compound `N#CC1=C(N)n2c(s/c(=C\c3ccco3)c2=O)=C(C#N)C1c1ccco1` (centres undefined), the IC50 was 5380 nM (active). For `O=C(C1=C(O)C(=O)N(c2nc3ccc(Cl)cc3s2)C1c1ccco1)c1ccco1` (centres undefined) the value was 987 nM (active). Under `C=CCOc1c(OC)cc(/C=N/Nc2cccc(C(=O)O)c2)c(Br)c1Br` stands 2280 nM (active).

Take `CC1=C(C#N)c2nc(N)c(C#N)c(C)c2/C1=C\c1ccc(-c2ccccc2C(=O)O)o1`: the IC50 was 2570 nM (active). For `CCc1nnc(NS(=O)(=O)c2ccc(N/C=C/C(=O)c3ccc(C)cc3)cc2)s1` the value was 1900 nM (active). Turning to `CC1=NN(C(N)=S)C(=O)C1N=Nc1c(Br)cc(Br)cc1Br` (centres undefined), the IC50 was 5730 nM (active).
